# From PubChem BioAssay
# Records with an inconclusive call do not appear. Calls of active or inactive are those of the source.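 How the source made its calls, unless noted: active means efflux inhibition above 0.42, the validation set average plus 4 SD; inconclusive means no clear call, values can overlap the other calls; inactive means the rest.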
# Legend:
# [1] = yeast TOR pathway RPL19A-GFP modulators, primary screen, cell-based, S. cerevisiae, multiplex flow cytometry (AID 1862; in the data active means percent of DMSO control GFP below about 86%;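 further: lower values mimic rapamycin by blocking the RPL19A rise seen in DMSO cells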); details: S. cerevisiae RPL19A-GFP strain, flow cytometry fluorescence, 3 h; at 10 µM; stronger effect = lower value
# [2] = modulators of MEP2-GFP levels in yeast, primary screen, S. cerevisiae, multiplex flow cytometry (AID 1867;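 active means GFP response, as percent of the DMSO control, above the screen-wide mean plus 3 SD, about 139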;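 further: median GFP channel fluorescence of barcode-gated MEP2-GFP cells measured by flow cytometry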); details: S. cerevisiae MEP2-GFP strain, 3 h, at 10 µM, stronger effect = higher value, 100% means same as DMSO wells
# [3] = modulators of CIT2-GFP expression in yeast, primary screen, S. cerevisiae, GFP fusion, multiplex flow cytometry (AID 1870;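 active means percent response above a set limit, the screen-wide mean plus 3 SD, cut at about 130% in these data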;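 further: barcoded CIT2-GFP strain pooled with four other GFP strains with rapamycin as positive control; median GFP fluorescence per well over plate mean of DMSO wells so 100% = DMSO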); details: 3 h, at 10 µM, stronger effect = higher value
# [4] = modulators of LAP4-GFP expression in yeast, primary screen, S. cerevisiae, multiplex flow cytometry (AID 1873;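 active means GFP signal, as percent of the solvent control, above the screen mean plus 3 SD, about 149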); details: 3 h, at 10 µM, stronger effect = higher value
# [5] = modulators of AGP1-GFP expression in yeast TOR pathway, primary screen, cell-based, multiplex flow cytometry, S. cerevisiae (AID 1887;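 active means GFP signal above the screen-wide mean plus 3 SD, that is over about 124.5% of the solvent control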;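 further: AGP1-GFP fusion strain of S. cerevisiae within a five-strain barcoded multiplex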); details: 3 h, at 10 µM, stronger effect = higher value
# [6] = inhibitors of CD8+ T cell-vesicle binding, pilot screen, LFA-1/ICAM-1 modulator project, MLPCN validation set, flow cytometry (AID 2523;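 active means response below a set limit, under 55% cells CD8-positive and vesicle-bound, and CD8 cells' 90th-percentile brightness under 279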;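 on vesicle binding response: mean PE anti-B7-1 fluorescence of CD8+ cells relative to row control; 100% = QL9-loaded vesicles with DMSO vehicle in the same plate row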); details: 2C mouse CD8+ T cells, at 7 µM, stronger effect = lower value; double positive events: measured here: CD8+/vesicle+ event percentage
# [7] = target: Integrin beta-1 (Homo sapiens) + Integrin alpha-4 (Homo sapiens) (UniProt P13612+P05556); assay: inhibition of HUTS-21 binding to VLA-4, pilot screen, VLA-4 allosteric modulator project, U937 cells, HUTS-21 mAb, flow cytometry, validation set (AID 2674;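 active means inhibition above 50%, about 3 SD of the validation set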;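 further: antibody binding induced by the VLA-4 ligand LDV present at three times its Kd; 0% = LDV ligand with antibody and no compound and 100% = antibody without LDV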); details: HUTS-21 LIBS mAb binding, at 6.7 µM, stronger effect = higher value, binding induced by LDV ligand
# [8] = superoxide lowering in aged yeast cells, pilot screen, validation compound set (AID 2706;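 active means superoxide response below 65% of plate, a cut near 3 SD across the whole screen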;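 further: yeast exposed to compound for one week at 30 degrees C before staining; 100% = mean of all compound wells on the same plate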); details: S. cerevisiae aging, superoxide DHE fluorescence; at 10 µM; stronger effect = lower value
# [9] = target: Beta-adrenergic receptor kinase 1 (Homo sapiens) (UniProt P25098); assay: GRK2 binders displacing RNA aptamer, biochemical, validation, human GRK2, bead flow cytometry (AID 488806;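 active means aptamer binding inhibition above 30%, about 3 SD of noise from non-fluorescent compounds; inactive means inhibition at or below 30%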); details: bead-bound GRK2, FAM-aptamer displacement, at 10 µM, stronger effect = higher value
# [10] = target: Beta-2 adrenergic receptor (Homo sapiens) (UniProt P07550); assay: beta2AR agonists driving receptor internalization, pilot screen, cell-based, FAP fluorogen, flow cytometry, validation set (AID 504459;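 active means percent response above 42, roughly 3 SD of non-fluorescent test compounds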;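 further: agonist-driven loss of surface beta2AR via internalization measured by FAP dye flow cytometry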); details: Am2.2-beta2AR cells, FAP surface receptor flow cytometry; at 10 µM; stronger effect = higher value
# [11] = target: AP-2 complex subunit beta (Homo sapiens) (UniProt P63010); assay: inhibitors of arrestin peptide binding to AP2, pilot screen, biochemical, validation set, GST-AP2 beads, flow cytometry (AID 504541;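 active means inhibition above 54%, about 3 SD of non-fluorescent compounds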;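 further: AP2 carries R879A mutation and is captured from E. coli lysate; bead-bound FITC arrestin peptide fluorescence measuring arrestin peptide binding to AP2; 0% = DMSO wells and 100% = excess unlabeled arrestin peptide control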); details: FITC arrestin peptide, at 10 µM, stronger effect = higher value, AP2 beta2 appendage fragment, R879A mutant
# [12] = yeast V-ATPase proton transport modulators, S. cerevisiae, pHLuorin, HTS validation (AID 504600; in the data active means response above about 15%;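 further: plate controls were DMSO for no effect and reference compound for full effect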); details: S. cerevisiae pHLuorin cytosolic pH, at 10 µM, stronger effect = higher value
# [13] = system: anti-desmoglein-3 scFv antibody binding to human DSG3; assay: inhibitors of anti-DSG3 scFv binding to DSG3, pilot screen, biochemical, validation compound set, bead-based, flow cytometry (AID 588368;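 active means binding below the plate cutoff, the plate median minus 3 SD, with a reading above zero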;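 further: signal is the median channel fluorescence of bead-bound GFP antibody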); details: Protein G beads, DSG3-Fc, scFv-GFP binding, at 10 µM, stronger effect = lower value
# [14] = inhibitors of fungal efflux pumps CDR1, CDR2, MDR1, pilot screen, validation compound set, multiplex, phenotypic (AID 588506);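 further: Nile Red retained in cells so higher fluorescence means more efflux inhibition; 0 = negative control wells and 1 = enniatin B 25 µM full block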; details: S. cerevisiae pump-expressing triplex, Nile Red efflux flow cytometry; at 10 µM; stronger effect = higher value; the pumps come from Candida albicans
# [15] = target: ATP-binding cassette sub-family B member 6 (Homo sapiens) (UniProt Q9NP58); assay: ABCB6 transporter inhibitors, pilot screen, K562-ABCB6 cells, flow cytometry, validation set (AID 588550;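 active means inhibition above the screen-wide mean plus 3 SD, about 51%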;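 further: 0% = DMSO wells and 100% = benzethonium chloride 70 µM positive control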); details: K562-ABCB6 porphyrin accumulation, 1 h, at 10 µM, stronger effect = higher value
# [16] = promoters of myeloid differentiation in arrested cells, primary screen, cell-based, GFP/MAC1 double positive, flow cytometry, validation set (AID 588685;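 active means differentiation response of at least 50%, scaled between solvent and reference control, from cells with both markers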;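 further: compound exposure lasts four days before antibody staining and flow analysis; 0% = DMSO wells and 100% = 5 µM fulvestrant positive control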); details: ER-HoxA9 marrow cells, stronger effect = higher value, normalized: vehicle 0, fulvestrant 100
# Beta-2 adrenergic receptor (Homo sapiens), sequence (P07550 whole entry, looked up): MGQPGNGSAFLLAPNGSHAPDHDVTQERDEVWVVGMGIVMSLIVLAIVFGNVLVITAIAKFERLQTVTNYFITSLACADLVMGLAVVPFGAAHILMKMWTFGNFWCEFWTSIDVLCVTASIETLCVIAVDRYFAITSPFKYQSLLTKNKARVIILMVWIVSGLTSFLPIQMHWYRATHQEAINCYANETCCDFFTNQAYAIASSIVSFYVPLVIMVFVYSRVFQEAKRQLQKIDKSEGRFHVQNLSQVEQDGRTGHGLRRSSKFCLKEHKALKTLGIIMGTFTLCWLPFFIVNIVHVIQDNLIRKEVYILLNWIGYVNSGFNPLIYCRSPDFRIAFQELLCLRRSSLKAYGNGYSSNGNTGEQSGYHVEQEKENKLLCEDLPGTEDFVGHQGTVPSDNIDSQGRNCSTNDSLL
# ATP-binding cassette sub-family B member 6 (Homo sapiens), sequence (Q9NP58 whole entry, looked up): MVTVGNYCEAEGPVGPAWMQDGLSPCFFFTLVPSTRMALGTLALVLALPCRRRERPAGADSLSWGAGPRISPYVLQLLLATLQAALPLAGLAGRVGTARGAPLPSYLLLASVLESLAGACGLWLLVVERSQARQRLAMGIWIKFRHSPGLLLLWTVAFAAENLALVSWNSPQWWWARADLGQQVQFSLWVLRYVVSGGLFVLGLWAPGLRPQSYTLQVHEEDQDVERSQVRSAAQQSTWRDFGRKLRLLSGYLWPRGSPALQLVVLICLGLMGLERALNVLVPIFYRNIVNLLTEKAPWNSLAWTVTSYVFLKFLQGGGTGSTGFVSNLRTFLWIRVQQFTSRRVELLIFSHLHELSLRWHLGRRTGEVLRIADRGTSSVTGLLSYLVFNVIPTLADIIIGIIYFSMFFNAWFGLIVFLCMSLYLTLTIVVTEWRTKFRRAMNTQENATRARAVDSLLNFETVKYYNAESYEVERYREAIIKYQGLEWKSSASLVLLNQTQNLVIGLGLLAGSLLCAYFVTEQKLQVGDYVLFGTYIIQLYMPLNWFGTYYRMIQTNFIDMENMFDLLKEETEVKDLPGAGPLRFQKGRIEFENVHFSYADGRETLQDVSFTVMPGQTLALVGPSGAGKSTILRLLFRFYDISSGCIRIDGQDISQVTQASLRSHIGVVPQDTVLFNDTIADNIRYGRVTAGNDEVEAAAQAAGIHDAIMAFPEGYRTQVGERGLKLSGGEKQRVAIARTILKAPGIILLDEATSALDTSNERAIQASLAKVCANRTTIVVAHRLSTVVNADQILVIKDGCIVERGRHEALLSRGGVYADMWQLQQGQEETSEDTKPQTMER
# Beta-adrenergic receptor kinase 1 (Homo sapiens), sequence (P25098 whole entry, looked up): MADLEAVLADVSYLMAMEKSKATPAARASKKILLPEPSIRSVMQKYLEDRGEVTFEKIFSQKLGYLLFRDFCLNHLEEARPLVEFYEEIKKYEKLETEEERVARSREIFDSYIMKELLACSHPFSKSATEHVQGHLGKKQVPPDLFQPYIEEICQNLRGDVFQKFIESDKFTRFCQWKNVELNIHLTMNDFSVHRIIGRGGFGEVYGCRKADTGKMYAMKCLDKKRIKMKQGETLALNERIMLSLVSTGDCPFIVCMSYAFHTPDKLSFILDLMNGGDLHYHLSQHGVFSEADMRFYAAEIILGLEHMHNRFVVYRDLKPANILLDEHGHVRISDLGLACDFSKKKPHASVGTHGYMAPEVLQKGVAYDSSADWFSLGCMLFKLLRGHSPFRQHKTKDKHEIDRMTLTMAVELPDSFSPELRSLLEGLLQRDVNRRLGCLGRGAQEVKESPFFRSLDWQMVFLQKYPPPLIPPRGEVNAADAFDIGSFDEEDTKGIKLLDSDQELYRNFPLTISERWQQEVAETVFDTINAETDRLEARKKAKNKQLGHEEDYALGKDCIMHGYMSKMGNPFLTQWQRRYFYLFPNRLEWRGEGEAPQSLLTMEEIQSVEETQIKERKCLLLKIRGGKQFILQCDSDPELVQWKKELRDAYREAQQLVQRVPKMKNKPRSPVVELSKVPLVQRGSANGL
# Integrin beta-1 (Homo sapiens) + Integrin alpha-4 (Homo sapiens), sequence (P05556 whole entry, looked up): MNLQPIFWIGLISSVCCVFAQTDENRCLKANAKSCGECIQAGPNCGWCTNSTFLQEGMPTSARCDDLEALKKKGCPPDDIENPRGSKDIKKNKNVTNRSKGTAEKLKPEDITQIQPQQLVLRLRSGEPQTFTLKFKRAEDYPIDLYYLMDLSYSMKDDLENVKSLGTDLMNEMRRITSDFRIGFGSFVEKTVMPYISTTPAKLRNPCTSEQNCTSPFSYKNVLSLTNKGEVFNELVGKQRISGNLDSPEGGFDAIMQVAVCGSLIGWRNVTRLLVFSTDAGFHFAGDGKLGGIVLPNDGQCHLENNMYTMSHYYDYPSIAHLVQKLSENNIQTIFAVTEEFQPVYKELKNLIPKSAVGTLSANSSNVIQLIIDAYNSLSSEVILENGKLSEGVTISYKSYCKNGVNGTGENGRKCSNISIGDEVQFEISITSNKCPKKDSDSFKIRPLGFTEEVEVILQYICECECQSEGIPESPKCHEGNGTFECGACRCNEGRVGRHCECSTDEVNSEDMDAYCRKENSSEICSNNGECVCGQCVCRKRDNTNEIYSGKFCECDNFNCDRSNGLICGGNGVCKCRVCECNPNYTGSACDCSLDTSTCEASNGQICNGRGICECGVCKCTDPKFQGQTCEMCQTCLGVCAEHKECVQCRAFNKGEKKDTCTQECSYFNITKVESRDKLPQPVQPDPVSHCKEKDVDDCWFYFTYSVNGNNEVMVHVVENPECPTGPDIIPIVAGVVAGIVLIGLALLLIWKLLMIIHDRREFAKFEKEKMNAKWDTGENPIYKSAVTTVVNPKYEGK
# Integrin beta-1 (Homo sapiens) + Integrin alpha-4 (Homo sapiens), sequence (P13612 whole entry, looked up): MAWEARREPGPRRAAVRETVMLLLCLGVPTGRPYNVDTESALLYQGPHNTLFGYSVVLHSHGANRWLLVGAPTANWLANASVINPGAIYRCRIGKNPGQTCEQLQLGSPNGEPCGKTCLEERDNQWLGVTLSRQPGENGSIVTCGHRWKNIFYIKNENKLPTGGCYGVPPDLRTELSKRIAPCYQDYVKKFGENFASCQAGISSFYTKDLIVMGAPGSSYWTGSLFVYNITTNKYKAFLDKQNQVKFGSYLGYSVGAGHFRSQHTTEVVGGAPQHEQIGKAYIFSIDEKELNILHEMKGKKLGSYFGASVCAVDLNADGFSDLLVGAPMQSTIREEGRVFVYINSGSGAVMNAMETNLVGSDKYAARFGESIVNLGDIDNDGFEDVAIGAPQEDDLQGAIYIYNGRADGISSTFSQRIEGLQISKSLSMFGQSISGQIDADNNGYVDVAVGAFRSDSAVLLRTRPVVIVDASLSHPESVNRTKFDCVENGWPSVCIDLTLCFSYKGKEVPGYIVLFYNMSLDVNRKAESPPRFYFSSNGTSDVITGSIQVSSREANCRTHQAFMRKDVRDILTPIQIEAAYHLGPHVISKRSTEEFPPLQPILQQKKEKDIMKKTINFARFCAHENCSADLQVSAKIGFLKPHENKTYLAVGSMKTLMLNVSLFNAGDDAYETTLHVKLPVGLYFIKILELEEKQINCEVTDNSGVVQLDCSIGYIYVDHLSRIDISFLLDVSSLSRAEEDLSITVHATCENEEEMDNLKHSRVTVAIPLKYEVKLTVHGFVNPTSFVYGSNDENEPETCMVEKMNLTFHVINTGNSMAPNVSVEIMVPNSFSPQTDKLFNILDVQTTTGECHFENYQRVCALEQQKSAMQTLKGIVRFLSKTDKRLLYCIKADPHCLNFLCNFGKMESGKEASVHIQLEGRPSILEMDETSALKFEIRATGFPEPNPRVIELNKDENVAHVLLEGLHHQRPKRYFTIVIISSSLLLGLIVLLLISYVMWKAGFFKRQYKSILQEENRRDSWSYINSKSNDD
# AP-2 complex subunit beta (Homo sapiens), sequence (P63010 whole entry, looked up, the tested form may be a part, one chain of several): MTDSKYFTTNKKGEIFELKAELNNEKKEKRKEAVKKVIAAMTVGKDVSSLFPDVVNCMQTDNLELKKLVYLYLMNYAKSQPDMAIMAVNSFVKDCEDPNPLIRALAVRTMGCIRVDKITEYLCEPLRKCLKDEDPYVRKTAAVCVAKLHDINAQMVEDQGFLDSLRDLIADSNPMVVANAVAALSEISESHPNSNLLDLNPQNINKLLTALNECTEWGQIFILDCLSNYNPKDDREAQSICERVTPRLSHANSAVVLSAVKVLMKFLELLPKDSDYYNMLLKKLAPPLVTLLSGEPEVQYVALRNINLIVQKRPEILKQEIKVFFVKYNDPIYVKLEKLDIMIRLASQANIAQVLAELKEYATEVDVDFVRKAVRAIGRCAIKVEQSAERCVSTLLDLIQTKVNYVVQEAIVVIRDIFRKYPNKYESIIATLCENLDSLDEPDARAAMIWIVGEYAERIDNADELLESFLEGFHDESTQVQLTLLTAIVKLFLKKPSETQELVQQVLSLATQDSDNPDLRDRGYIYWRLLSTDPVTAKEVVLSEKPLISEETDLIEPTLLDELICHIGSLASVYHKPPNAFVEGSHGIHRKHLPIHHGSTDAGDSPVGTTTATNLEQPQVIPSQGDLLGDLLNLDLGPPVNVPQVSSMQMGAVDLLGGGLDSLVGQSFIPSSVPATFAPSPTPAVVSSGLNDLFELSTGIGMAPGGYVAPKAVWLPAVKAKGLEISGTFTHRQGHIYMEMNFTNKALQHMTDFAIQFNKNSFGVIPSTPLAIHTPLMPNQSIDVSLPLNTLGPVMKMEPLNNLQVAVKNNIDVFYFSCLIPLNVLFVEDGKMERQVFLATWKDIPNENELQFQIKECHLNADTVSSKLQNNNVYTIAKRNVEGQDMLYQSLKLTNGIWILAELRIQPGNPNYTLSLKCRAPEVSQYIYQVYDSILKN
SMILES,percent of DMSO control GFP [1],GFP response vs DMSO [2],percent response of DMSO control [3],GFP response vs DMSO [4],"GFP response, % of DMSO [5]",double positive events [6],vesicle binding response [6],inhibition [7],superoxide response (% of plate) [8],aptamer binding inhibition [9],response [10],inhibition [11],response [12],binding (% of control) [13],efflux inhibition (fraction of control) [14],inhibition [15],differentiation response [16]
COc1cc2nc(-c3ccccc3)nc(N3CCCC3)c2cc1OC,104% (inactive),98.3% (inactive),107% (inactive),82.2% (inactive),104% (inactive),68.2%,459% (inactive),-36.8% (inactive),85.3% (inactive),6% (inactive),-10% (inactive),-3.58% (inactive),2.32% (inactive),98.2% (inactive),-0.07 (inactive),11% (inactive),-1.71% (inactive)
CC(C)OC(=O)C1C(=O)CC(C)(O)C(C(=O)OC(C)C)C1c1cccc(O)c1 (stereo not drawn),105% (inactive),99.7% (inactive),105% (inactive),101% (inactive),114% (inactive),55.9%,278% (inactive),-18.5% (inactive),85.3% (inactive),-5% (inactive),6.25% (inactive),29.4% (inactive),-3.54% (inactive),99.8% (inactive),-0.22 (inactive),-13% (inactive),-11.9% (inactive)
N/C(=N\OC(=O)c1ccc(Br)o1)c1ccccn1,101% (inactive),102% (inactive),95.1% (inactive),124% (inactive),96.9% (inactive),67.8%,232% (inactive),17.6% (inactive),117% (inactive),3% (inactive),-28.6% (inactive),2.47% (inactive),5.72% (inactive),98.7% (inactive),-0.04 (inactive),6% (inactive),5.85% (inactive)
N#CCC(N)=C(C#N)C#N,91.5% (inactive),120% (inactive),111% (inactive),82.5% (inactive),91.7% (inactive),60.1%,188% (inactive),-4.21% (inactive),108% (inactive),9% (inactive),-2.94% (inactive),-8.05% (inactive),1.3% (inactive),101% (inactive),-0.02 (inactive),-45% (inactive),-5.73% (inactive)
CCOc1ccc(OCCSc2nc3ccccc3[nH]2)cc1,98.2% (inactive),98.5% (inactive),101% (inactive),108% (inactive),83.3% (inactive),60.3%,186% (inactive),16% (inactive),107% (inactive),4% (inactive),-17.3% (inactive),-5.21% (inactive),1.04% (inactive),98.7% (inactive),0.05 (inactive),3% (inactive),-7.2% (inactive)
Cc1ccc(/C=N/NC(=O)C2(C)CC2(Br)Br)cc1 (stereo not drawn),101% (inactive),98.7% (inactive),98.6% (inactive),130% (inactive),105% (inactive),60.8%,184% (inactive),-7.79% (inactive),84.5% (inactive),-4% (inactive),-4.63% (inactive),4.52% (inactive),1.48% (inactive),104% (inactive),-0.22 (inactive),-2% (inactive),-11.9% (inactive)
Oc1[nH]c2ccccc2c1C1=NCCCC1,102% (inactive),105% (inactive),96% (inactive),99.4% (inactive),106% (inactive),63.2%,161% (inactive),-3.18% (inactive),84.9% (inactive),8% (inactive),17.8% (inactive),-15.4% (inactive),1.51% (inactive),102% (inactive),-0.12 (inactive),11% (inactive),0% (inactive)
Cc1occc(=O)c1O,92.4% (inactive),112% (inactive),110% (inactive),71% (inactive),86.1% (inactive),65.3%,198% (inactive),-5.18% (inactive),100% (inactive),1% (inactive),-9.02% (inactive),-5.01% (inactive),-1.14% (inactive),98.1% (inactive),-0.06 (inactive),3% (inactive),-4.91% (inactive)
Cc1ccc2c(c1)C(C)(C)[C@]1(C)NC(=O)CCN21,94.2% (inactive),109% (inactive),92% (inactive),115% (inactive),105% (inactive),65.2%,212% (inactive),-25% (inactive),99.4% (inactive),7% (inactive),29.6% (inactive),-1% (inactive),-1.48% (inactive),98% (inactive),-0.28 (inactive),9% (inactive),2.4% (inactive)
